Screening data: PubChem, Corson Lab, School of Medicine, Indiana University
FECH inh – human FECH heme synthesis enzyme inhibition; P22830; purified FECH, Ni-mesoporphyrin absorbance 550 nm; calls only at 10 µM (by protocol); 20,000 compounds, 3.3% hits; AID 1671448;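 active means enzyme reaction rate more than 3 SD below the solvent-only control wells on the same plate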;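 further: lower slope than DMSO wells means FECH inhibition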
Target sequence (P22830 whole entry, looked up): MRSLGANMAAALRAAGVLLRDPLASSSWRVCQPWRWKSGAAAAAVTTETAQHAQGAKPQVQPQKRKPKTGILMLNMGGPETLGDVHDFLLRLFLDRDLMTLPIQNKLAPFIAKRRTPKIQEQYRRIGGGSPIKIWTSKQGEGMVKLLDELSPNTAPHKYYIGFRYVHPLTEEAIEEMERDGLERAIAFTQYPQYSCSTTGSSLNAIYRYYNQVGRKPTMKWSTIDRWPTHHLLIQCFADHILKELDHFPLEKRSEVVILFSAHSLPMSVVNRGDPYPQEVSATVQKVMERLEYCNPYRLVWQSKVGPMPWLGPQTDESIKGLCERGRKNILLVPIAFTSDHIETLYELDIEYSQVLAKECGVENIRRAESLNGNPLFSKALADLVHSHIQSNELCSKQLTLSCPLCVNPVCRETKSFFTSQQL
Calls only; 0 = inactive; + = active, no number. The full list was thinned out, with hits kept by preference.

SMILES | FECH inh
COc1ccc2cc(C3CN(c4nccc5occc45)CCO3)ccc2c1 (centres undefined) | 0
CNC(=O)c1ccc(Cn2c(=O)c3cc(OC)c(OC)cc3n(CC(=O)NCC3CCCO3)c2=O)cc1 (centres undefined) | +
Cn1c(=O)c(C(=O)Nc2ccccc2C(F)(F)F)nc2ccccc21 | 0
COc1ccc(NCc2cc(=O)n3[nH]c(NCc4ccccc4)nc3n2)cc1 | 0
O=c1c2c(nc3nc(CNc4ccc(Cl)cc4)[nH]n13)CCC2 | +
CCc1ccccc1OCC(=O)Nc1ccccc1SCc1cc(=O)n2c(ncn2C(C)C)n1 | 0
COc1cccc(NC(=O)c2cc(-c3ccc(OC)c(S(N)(=O)=O)c3)n[nH]2)c1 | 0
O=C(O)c1cnc2c(c1)n(CCN1CCOCC1)c(=O)n2C1CCCCC1 | 0
Cc1ccc(C2=CC(c3ccc(F)cc3)n3nc(NC(=O)c4cccc(C)c4)nc3N2)cc1 (centres undefined) | 0
COCC(NC(=O)CCn1c(C)cc2ccccc21)c1ccccn1 (centres undefined) | 0
CCc1cccc(C)c1NC(=O)CN1CCCN(Cc2ccc(C)cc2)S1(=O)=O | 0
Cc1ccc(NC(=O)N2CCN(CCn3c(C(F)(F)F)nc4cccnc43)CC2)cc1C | 0
COc1cc2c(=O)n(Cc3ccc(C(=O)NC(C)C)cc3)c(=O)n(CC(=O)NC(C)C)c2cc1OC | 0
Cc1ccc(-c2nc3cccnc3n2CCNS(=O)(=O)c2ccc(Cl)cc2)cc1 | 0
COc1ccc(NC(=O)CN2CCN(Cc3ccccc3Cl)S2(=O)=O)cc1OC | 0
Cc1ccc(N(Cc2nc3nc(C)cc(C)n3n2)S(=O)(=O)c2ccc(C)cc2)cc1 | 0
CCc1cccc(C)c1NC(=O)CN1CCN(Cc2ccccc2C)S1(=O)=O | 0
CCOC(=O)Cn1c(=O)n(-c2ccc(C)c(C)c2)c2nc(-c3cccc(Cl)c3)nc(C(N)=O)c21 | 0
CNC(=O)c1[nH]cnc1C(=O)NC1CCCCC1 | +
CCOc1ccc(Cn2c(CNS(=O)(=O)c3ccc(C)cc3)nc3cccnc32)cc1 | 0
NS(=O)(=O)c1ccc(NC(=O)CN2C(=O)c3ccccc3S2(=O)=O)cc1 | 0
COC(=O)C1CCN(S(=O)(=O)c2ccc(N3C(=O)CCS3(=O)=O)cc2)CC1 | 0
Cc1ccc(NC(=O)CN2c3ccc(Br)cc3-c3ccccc3S2(=O)=O)cc1 | +
COc1cc(OC)cc(C(=O)Nc2cccc(N3CCCS3(=O)=O)c2)c1 | 0
O=C(CN1C(=O)CCc2cc(S(=O)(=O)N3CCCC3)ccc21)Nc1nccs1 | 0
SMILES | FECH inh
Cc1cc(C)c(CN2CCN(Cc3ccccc3C)S2(=O)=O)c(C)c1 | 0
COc1ccc(S(=O)(=O)N2CCN(Cc3nc4cccnc4n3-c3ccccc3)CC2)cc1OC | +
O=C(CN1c2ccc(F)cc2-c2ccccc2S1(=O)=O)Nc1ccccc1Oc1ccccc1 | +
O=c1cc(CN2CCN(CCn3cncn3)CC2)c2cccc3c2n1CCC3 | 0
Cc1ccc(CN2CCCN(Cc3ccc(F)cc3Cl)S2(=O)=O)cc1 | 0
CCN(CC)c1nccc(-c2cc(C(=O)O)ccn2)n1 | 0
CCn1nc(C(=O)O)c2c1CCC(NCc1c(OC)cccc1OC)C2 (centres undefined) | 0
CC(C)(C)NS(=O)(=O)c1cc(C(=O)N2CCCC2)cs1 | 0
CC(C)(O)C#Cc1cccc(C(=O)N2CCc3nc[nH]c3C2)c1 | 0
Cc1ccc(NC(=O)CN2CCN(Cc3cccc(C)c3)S2(=O)=O)cc1 | +
CCC1=C(c2ccc(OC)cc2)S(=O)(=O)N(CC(=O)Nc2ccc(F)cc2F)C1=O | 0
Cc1ccc(-n2c(CN3CCN(S(=O)(=O)c4cc(F)cc(F)c4)CC3)nc3cccnc32)cc1 | +
COc1ccc(OC)c(NC(=O)CN2CCCN(Cc3cccc(C)c3)S2(=O)=O)c1 | +
Cc1nc2nc(C)c(NC(=O)Nc3cccc(F)c3)c(=O)n2[nH]1 | 0
CCCc1cc(Sc2ccc(NC(=O)c3cccc(C)c3)cc2)n2ncnc2n1 | 0
COc1ccc(Cl)cc1NCc1nc2nc3c(c(=O)n2[nH]1)CCC3 | 0
COc1ccc(S(=O)(=O)Nc2cnc(N3CC=C(c4ccccc4C)CC3)c(C(=O)O)c2)cc1 | 0
O=C1CN(C(=O)CN2c3ccc(Br)cc3-c3ccccc3S2(=O)=O)c2ccccc2N1 | 0
O=C(CN1C(=O)c2ccccc2S1(=O)=O)NCc1ccc2c(c1)OCO2 | 0
CCOC(=O)Cc1csc(NC(=O)C2CCCN(c3ncnc4c3nc3n4CCCCC3)C2)n1 (centres undefined) | 0
COc1ccc(NC(=O)CN2CCN(Cc3cccc(C)c3)S2(=O)=O)cc1 | +
CCCCNC(=O)C1CCN(c2ccc(-c3ccc(F)cc3)nn2)CC1 | 0
Cc1ccc(NS(=O)(=O)c2cc(N3C(=O)CCS3(=O)=O)ccc2C)cc1C | 0
COc1ccc(OC)c(NC(=O)CCc2nc(-c3cc4ccc(C)cc4[nH]c3=O)no2)c1 | 0
COc1ccc(CNc2nc3nc(CN4CCC(C)CC4)cc(=O)n3[nH]2)cc1 | 0
SMILES | FECH inh
CS(=O)(=O)Nc1nc2n(n1)C(c1ccccc1Cl)C=C(c1ccc(Br)cc1)N2 (centres undefined) | 0
O=c1cc(CNCc2ccccc2)nc2nc(NCc3ccccc3)[nH]n12 | +
CC(C)Cc1ccc(S(=O)(=O)N2CCN(c3cc(-c4cccc(F)c4)ncn3)CC2)cc1 | 0
Cc1ccc(NC(=O)CN2CCCN(Cc3ccc(Cl)cc3)S2(=O)=O)cc1 | 0
Cc1ccc(NC(=O)CN2CCCN(Cc3ccccc3)S2(=O)=O)cc1 | 0
CCC(CC)C(=O)Nc1cc(C)nn1-c1ncnc2c1cnn2-c1ccc(F)cc1 | 0
O=C1CCC2(CCN1)CCN(C(=O)C/C=C/c1ccccc1)CC2 | 0
CCCNc1ncc([C@@H]2C[C@H](NC(C)=O)C[C@H](C3CCCCC3)O2)cn1 | 0
Cc1ccc(NC(=O)CNC[C@H]2CCc3ccccc3O2)c(C)c1 | 0
COCC(=O)NCC1=CCCN(Cc2ccc3ccccc3n2)C1 | 0
COCc1cc(CN(C)Cc2nc(-c3ccc(C)s3)oc2C)n[nH]1 | 0
COc1ccc(Nc2nc(NCCCOC(C)C)nc3c2cnn3-c2ccccc2)cc1 | 0
CCCc1c(C)nc2ncnn2c1Sc1ccccc1NC(=O)Cc1ccc(OC)cc1 | 0
CC(=O)NCCc1cn(-c2ccc(-c3ncc(C)cn3)cc2)cn1 | 0
Cc1cccc(-c2cc(N3CCN(C(=O)Nc4ccc(Br)cc4F)CC3)ncn2)c1 | 0
O=C(NC1CCCCC1)c1nc[nH]c1C(=O)NCc1cccc(C(F)(F)F)c1 | +
Cc1cc(C)n2nc(CN(C(=O)c3ccccc3F)c3ccc(F)cc3)nc2n1 | 0
CCC(CC)n1ncc(C)c1NC(=O)c1ccc(-c2noc(C3CC3)n2)cc1 | 0
CC(C)(C)NS(=O)(=O)c1cc(C(=O)N2CCCCC2)cs1 | +
O=c1cc(CNc2ccc(Cl)cc2)nc2nc(NCc3ccc(F)cc3)[nH]n12 | 0
Cc1cccc(-c2noc(CN(C)Cc3ccccc3O)n2)c1 | 0
CC(C)CCNC(=O)CN1c2ccc(Br)cc2-c2ccccc2S1(=O)=O | +
CCc1cc(Sc2ccc(NC(=O)Nc3ccccc3F)cc2)n2ncnc2n1 | 0
COc1ccc(NC(=O)C2CCCNC2)c(NC(=O)C(C)C)c1 (centres undefined) | 0
Cc1ccc(S(=O)(=O)Nc2cnc(N3CC=C(c4ccccc4C)CC3)c(C(=O)O)c2)cc1 | +
COc1ccc(CNc2nc3nc(CNc4ccccc4C)cc(=O)n3[nH]2)cc1 | 0
CCCc1c(C)nc2ncnn2c1Sc1ccc(NC(=O)Nc2cccc(OC)c2)cc1 | +
CCCc1nc(NC[C@@H]2CCCO2)c2cnn(C)c2n1 | 0
CC(=O)c1ccc(NC(=O)Cn2c(C(=O)OC(C)C)cc3ccsc32)cc1 | +
